In article PMC7862700, “An all-to-all approach to the identification of sequence-specific readers for epigenetic DNA modifications on cytosine”:

Tests used:
Experiment in all cases: DAPPL (digital affinity profiling via proximity ligation, sequencing); 10 mM Tris-HCl pH 7.5, 50 mM NaCl, 1 mM DTT, 4% glycerol, room temperature, 30 min; GST-TFs on glutathione beads, 16-mer random dsDNA library, 0.1% formaldehyde crosslink after washing; high values mean tight binding
FLI1 = molecular target: T1, FLI1 (Homo sapiens, UniProt Q01543 1-452); conditions: protein: recombinant; tags: N-terminal GST; dsDNA, one strand shown
T1 sequence: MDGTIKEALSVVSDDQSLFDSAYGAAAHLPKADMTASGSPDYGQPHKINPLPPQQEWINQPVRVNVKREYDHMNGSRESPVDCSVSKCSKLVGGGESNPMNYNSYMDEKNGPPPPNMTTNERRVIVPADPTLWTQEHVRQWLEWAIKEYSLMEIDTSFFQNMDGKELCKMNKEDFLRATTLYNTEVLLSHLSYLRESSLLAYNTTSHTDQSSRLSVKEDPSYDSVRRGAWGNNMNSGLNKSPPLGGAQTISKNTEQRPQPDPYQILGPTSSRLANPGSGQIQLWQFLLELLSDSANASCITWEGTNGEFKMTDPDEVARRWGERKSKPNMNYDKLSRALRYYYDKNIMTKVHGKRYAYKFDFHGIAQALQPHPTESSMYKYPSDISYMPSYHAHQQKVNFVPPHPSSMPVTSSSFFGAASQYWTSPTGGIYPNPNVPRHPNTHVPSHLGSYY
Method in brief: (§1)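 A tag-only sample was pooled with DNA-barcoded human transcription factors that had been expressed in yeast as GST fusions and captured on glutathione beads. The pools were incubated for 30 min at room temperature with 200 nmole of a random double-stranded 16-mer DNA library in Tris/NaCl/DTT/glycerol buffer, then washed, crosslinked with 0.1% formaldehyde, proximity-ligated (BsaI/T4 ligase, 1 h, 37 °C), PCR-amplified and sequenced on an Illumina NextSeq500. Binding signal is each hexamer's read frequency for a factor divided by its frequency for the tag-only sample.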

ELK1 = molecular target: T2, ELK1 (Homo sapiens, UniProt P19419 1-428); conditions: protein: recombinant; tags: N-terminal GST; dsDNA, one strand shown
T2 sequence: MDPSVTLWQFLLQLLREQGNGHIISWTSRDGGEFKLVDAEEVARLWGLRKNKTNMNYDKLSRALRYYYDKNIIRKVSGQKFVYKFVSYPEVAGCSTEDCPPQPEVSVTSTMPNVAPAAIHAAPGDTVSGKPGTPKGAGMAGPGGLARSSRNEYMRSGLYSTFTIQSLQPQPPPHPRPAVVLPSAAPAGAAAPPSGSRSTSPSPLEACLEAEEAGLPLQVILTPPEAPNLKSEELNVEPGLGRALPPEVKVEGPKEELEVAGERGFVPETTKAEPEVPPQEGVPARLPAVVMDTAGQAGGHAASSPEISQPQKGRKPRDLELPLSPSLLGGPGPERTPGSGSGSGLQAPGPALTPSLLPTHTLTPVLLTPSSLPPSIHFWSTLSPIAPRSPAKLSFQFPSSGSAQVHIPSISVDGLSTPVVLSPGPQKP
Method in brief: as §1

GABPA = molecular target: T3, GABPA (Homo sapiens, UniProt Q06546 1-454); conditions: protein: recombinant; tags: N-terminal GST; dsDNA, one strand shown
T3 sequence: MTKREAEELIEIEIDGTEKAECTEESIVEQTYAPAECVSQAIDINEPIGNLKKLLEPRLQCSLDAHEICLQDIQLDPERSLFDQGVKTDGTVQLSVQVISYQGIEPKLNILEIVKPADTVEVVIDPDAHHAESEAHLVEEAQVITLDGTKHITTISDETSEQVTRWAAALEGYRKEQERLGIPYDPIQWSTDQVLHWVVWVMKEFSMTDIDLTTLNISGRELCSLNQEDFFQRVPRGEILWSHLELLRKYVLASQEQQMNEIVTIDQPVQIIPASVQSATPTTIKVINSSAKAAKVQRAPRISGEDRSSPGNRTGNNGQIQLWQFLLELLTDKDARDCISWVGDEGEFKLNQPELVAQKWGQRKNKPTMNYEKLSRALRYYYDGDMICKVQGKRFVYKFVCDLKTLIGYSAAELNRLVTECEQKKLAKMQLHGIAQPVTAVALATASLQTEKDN
Method in brief: as §1

ERG = molecular target: T4, ERG (Homo sapiens, UniProt P11308 1-479); conditions: protein: recombinant; tags: N-terminal GST; dsDNA, one strand shown
T4 sequence: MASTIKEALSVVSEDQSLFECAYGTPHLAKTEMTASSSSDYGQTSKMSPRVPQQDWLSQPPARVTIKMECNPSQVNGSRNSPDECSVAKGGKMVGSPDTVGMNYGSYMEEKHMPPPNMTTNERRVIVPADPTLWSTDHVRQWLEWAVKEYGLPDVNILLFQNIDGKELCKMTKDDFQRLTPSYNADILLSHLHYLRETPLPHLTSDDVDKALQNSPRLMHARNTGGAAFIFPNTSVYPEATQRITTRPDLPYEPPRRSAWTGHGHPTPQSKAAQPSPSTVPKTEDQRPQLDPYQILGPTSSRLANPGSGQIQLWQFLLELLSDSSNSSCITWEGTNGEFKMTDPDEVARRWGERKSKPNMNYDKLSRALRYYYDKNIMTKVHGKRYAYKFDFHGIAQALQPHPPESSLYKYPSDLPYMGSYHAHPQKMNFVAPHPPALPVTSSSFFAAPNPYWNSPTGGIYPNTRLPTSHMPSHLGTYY
Method in brief: as §1

ELF1 = ELF1 (Homo sapiens, UniProt P32519 1-619); conditions: protein: recombinant; tags: N-terminal GST; dsDNA, one strand shown
Chain of ELF1 (P32519 whole entry): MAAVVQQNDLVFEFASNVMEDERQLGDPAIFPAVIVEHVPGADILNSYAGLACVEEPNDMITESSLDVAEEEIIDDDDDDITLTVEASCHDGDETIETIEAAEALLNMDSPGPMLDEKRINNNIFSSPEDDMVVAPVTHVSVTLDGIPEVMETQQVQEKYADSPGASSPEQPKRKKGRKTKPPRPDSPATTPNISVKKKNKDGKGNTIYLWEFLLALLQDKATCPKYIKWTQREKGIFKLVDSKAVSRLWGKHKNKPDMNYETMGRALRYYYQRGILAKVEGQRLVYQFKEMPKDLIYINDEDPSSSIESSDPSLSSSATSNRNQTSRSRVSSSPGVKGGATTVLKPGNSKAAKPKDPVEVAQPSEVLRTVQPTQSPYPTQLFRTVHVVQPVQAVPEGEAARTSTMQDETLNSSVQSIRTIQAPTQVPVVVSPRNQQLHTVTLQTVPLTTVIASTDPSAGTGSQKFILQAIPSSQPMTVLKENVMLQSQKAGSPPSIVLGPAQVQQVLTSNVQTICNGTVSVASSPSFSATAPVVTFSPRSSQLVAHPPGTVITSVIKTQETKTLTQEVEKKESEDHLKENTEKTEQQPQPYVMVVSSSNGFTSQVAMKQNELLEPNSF
Method in brief: as §1

EHF = molecular target: T5, EHF (Homo sapiens, UniProt Q9NZC4 1-300); conditions: protein: recombinant; tags: N-terminal GST; dsDNA, one strand shown
T5 sequence: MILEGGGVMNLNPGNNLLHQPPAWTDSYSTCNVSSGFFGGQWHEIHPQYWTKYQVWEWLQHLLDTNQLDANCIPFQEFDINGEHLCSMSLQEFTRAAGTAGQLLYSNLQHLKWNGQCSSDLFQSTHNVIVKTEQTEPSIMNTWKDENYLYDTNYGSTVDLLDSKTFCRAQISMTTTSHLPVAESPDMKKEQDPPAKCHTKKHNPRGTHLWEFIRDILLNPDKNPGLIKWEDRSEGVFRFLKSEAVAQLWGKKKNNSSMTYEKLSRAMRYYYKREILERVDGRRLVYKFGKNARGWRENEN
Method in brief: as §1

SPI1 = SPI1 (Homo sapiens, UniProt P17947 1-270); conditions: protein: recombinant; tags: N-terminal GST; dsDNA, one strand shown
Method in brief: as §1

SPIB = SPIB (Homo sapiens, UniProt Q01892 1-262); conditions: protein: recombinant; tags: N-terminal GST; dsDNA, one strand shown
Chain of SPIB (Q01892 whole entry): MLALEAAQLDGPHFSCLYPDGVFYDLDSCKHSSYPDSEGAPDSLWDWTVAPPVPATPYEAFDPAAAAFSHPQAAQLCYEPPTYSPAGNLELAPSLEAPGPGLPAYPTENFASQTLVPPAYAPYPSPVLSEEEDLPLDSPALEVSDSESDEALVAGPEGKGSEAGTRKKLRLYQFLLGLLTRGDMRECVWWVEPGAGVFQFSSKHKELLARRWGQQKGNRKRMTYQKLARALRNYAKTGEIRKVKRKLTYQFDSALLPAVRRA
Method in brief: as §1

ELK3 = molecular target: T6, ELK3 (Homo sapiens, UniProt P41970 1-407); conditions: protein: recombinant; tags: N-terminal GST; dsDNA, one strand shown
T6 sequence: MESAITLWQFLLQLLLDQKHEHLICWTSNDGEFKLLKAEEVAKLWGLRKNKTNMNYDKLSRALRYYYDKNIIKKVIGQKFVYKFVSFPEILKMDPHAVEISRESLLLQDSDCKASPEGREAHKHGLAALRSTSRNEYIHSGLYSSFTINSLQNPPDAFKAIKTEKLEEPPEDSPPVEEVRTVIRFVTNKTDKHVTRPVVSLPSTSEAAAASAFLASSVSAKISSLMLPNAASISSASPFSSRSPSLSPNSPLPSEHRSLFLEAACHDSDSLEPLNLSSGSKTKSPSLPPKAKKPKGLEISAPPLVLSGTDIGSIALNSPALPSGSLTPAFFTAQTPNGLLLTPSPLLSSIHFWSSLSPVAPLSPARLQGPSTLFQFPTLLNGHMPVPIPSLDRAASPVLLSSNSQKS
Method in brief: as §1

FEV = molecular target: T7, FEV (Homo sapiens, UniProt Q99581 1-238); conditions: protein: recombinant; tags: N-terminal GST; dsDNA, one strand shown
T7 sequence: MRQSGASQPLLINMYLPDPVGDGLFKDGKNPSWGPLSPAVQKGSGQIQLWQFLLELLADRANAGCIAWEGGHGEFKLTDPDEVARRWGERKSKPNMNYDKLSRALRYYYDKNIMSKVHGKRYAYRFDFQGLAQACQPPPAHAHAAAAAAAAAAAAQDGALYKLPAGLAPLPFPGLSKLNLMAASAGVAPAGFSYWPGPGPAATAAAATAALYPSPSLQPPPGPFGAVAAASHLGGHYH
Method in brief: as §1

ETV5 = ETV5 (Homo sapiens, UniProt P41161 1-510); conditions: protein: recombinant; tags: N-terminal GST; dsDNA, one strand shown
Chain of ETV5 (P41161 whole entry): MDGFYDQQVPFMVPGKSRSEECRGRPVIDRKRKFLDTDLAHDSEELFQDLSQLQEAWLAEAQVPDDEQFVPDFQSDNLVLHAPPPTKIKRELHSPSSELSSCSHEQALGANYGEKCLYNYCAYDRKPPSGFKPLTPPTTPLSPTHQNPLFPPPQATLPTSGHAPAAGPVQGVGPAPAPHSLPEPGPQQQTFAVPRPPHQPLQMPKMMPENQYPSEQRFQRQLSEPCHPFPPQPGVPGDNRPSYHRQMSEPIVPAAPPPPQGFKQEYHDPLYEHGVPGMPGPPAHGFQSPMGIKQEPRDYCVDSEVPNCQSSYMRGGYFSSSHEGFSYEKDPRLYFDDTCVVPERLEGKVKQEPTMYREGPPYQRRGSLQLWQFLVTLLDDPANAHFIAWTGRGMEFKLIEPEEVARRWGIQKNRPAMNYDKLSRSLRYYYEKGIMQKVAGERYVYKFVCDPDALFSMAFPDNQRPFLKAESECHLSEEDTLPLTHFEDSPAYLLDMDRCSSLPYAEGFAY
Method in brief: as §1

HSF1 = HSF1 (Homo sapiens, UniProt Q00613 1-529); conditions: protein: recombinant; tags: N-terminal GST; chain copies: 3; dsDNA, one strand shown
Chain of HSF1 (Q00613 whole entry): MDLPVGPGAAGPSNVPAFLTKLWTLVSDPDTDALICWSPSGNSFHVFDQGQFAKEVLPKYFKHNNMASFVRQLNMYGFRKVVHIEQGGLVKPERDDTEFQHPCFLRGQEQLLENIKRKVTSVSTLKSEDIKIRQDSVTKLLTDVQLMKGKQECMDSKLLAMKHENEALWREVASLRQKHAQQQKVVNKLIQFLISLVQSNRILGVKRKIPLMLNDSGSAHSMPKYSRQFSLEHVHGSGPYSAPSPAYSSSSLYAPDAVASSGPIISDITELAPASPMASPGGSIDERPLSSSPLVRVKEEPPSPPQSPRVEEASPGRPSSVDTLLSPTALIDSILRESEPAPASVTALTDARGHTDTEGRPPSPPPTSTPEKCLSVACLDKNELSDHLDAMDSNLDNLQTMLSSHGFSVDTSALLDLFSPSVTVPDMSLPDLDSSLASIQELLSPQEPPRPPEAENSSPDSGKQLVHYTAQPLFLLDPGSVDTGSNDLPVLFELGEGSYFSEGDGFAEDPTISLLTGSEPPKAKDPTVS
Method in brief: as §1

ELF4 = ELF4 (Homo sapiens, UniProt Q99607 1-663); conditions: protein: recombinant; tags: N-terminal GST; dsDNA, one strand shown
Chain of ELF4 (Q99607 whole entry): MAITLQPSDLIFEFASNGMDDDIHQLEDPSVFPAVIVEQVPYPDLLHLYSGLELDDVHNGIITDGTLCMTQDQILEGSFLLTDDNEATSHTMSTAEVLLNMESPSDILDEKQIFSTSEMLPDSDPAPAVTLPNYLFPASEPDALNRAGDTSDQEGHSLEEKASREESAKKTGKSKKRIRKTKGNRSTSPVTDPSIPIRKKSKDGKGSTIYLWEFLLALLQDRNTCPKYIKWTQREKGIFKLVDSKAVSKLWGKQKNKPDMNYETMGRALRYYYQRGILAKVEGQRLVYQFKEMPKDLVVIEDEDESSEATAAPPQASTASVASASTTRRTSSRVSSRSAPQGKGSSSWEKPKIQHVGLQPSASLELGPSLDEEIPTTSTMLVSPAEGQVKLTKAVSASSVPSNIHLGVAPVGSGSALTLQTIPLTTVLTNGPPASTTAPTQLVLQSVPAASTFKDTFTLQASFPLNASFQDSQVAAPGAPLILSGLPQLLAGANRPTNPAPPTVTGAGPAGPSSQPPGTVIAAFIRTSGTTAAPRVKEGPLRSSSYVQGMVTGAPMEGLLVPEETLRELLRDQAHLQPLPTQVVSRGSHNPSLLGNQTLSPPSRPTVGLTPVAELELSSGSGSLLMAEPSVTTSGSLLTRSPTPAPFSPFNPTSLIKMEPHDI
Method in brief: as §1

ELK4 = molecular target: T8, ELK4 (Homo sapiens, UniProt P28324-2 1-405); conditions: protein: recombinant; tags: N-terminal GST; dsDNA, one strand shown
T8 sequence: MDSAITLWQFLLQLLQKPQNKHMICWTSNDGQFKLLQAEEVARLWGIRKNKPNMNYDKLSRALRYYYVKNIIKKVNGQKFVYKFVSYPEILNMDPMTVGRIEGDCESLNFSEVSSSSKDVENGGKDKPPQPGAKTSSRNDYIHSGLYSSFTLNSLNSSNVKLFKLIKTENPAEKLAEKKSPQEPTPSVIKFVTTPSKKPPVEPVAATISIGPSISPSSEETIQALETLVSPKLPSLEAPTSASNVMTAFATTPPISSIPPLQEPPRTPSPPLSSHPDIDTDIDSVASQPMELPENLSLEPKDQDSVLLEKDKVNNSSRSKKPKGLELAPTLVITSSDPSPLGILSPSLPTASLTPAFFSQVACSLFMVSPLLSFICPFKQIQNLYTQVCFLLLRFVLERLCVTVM
Method in brief: as §1

ETV2 = molecular target: T9, ETV2 (Homo sapiens, UniProt O00321 1-342); conditions: protein: recombinant; tags: N-terminal GST; dsDNA, one strand shown
T9 sequence: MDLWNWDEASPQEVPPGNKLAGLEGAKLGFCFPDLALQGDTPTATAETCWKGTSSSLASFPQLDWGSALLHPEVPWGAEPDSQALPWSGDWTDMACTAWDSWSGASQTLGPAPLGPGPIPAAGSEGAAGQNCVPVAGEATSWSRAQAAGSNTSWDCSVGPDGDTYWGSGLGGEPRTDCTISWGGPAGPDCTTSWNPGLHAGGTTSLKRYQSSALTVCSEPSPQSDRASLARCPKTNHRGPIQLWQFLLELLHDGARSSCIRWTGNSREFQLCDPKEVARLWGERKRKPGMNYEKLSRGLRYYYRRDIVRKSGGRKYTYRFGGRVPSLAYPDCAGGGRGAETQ
Method in brief: as §1

ELF3 = molecular target: T10, ELF3 (Homo sapiens, UniProt P78545 1-371); conditions: protein: recombinant; tags: N-terminal GST; dsDNA, one strand shown
T10 sequence: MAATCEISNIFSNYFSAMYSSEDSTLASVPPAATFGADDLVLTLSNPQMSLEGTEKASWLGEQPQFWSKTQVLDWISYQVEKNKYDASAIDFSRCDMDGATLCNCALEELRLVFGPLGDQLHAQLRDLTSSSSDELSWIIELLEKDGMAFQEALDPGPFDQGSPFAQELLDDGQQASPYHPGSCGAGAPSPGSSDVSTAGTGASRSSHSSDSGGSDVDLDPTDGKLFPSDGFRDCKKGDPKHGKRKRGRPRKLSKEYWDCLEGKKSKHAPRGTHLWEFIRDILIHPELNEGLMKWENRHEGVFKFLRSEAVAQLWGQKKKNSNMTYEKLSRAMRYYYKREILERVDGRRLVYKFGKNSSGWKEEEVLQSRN
Method in brief: as §1

CRX = CRX (Homo sapiens, UniProt O43186 1-299); conditions: protein: recombinant; tags: N-terminal GST; dsDNA, one strand shown
Chain of CRX (O43186 whole entry): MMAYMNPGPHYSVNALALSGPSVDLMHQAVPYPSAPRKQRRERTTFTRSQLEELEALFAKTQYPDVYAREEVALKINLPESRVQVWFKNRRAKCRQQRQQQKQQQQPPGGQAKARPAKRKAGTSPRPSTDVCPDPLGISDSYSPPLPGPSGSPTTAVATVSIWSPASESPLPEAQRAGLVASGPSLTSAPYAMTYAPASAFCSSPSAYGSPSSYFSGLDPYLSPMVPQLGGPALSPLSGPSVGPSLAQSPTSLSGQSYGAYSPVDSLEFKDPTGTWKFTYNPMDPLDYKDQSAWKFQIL
Method in brief: as §1

ETV1 = ETV1 (Homo sapiens, UniProt P50549 1-477); conditions: protein: recombinant; tags: N-terminal GST; dsDNA, one strand shown
Chain of ETV1 (P50549 whole entry): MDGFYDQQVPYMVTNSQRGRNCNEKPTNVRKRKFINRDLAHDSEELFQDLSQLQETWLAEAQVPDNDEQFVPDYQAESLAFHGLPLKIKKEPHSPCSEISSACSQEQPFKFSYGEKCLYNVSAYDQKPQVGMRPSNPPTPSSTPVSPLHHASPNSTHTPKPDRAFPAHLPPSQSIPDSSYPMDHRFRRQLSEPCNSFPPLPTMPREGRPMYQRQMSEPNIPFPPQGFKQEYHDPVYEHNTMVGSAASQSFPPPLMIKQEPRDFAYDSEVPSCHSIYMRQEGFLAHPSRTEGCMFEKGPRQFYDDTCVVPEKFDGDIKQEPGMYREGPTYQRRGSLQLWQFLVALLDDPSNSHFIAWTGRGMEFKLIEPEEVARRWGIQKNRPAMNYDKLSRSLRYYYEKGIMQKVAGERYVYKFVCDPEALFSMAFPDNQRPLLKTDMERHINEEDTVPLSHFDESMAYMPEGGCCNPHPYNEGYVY
Method in brief: as §1

Q: TAGTGT was tested. Which binding signal (FLI1) did it give?
A: 1.17 fold enrichment (6-mer frequency, TF over GST control)

Q: And the binding signal (ELK1)?
A: 1.16 fold enrichment (6-mer frequency, TF over GST control)

Q: And the binding signal (GABPA)?
A: 1.14 fold enrichment (6-mer frequency, TF over GST control)

Q: And the binding signal (ERG)?
A: 1.02 fold enrichment (6-mer frequency, TF over GST control)

Q: And the binding signal (ELF1)?
A: 1.14 fold enrichment (6-mer frequency, TF over GST control)

Q: And the binding signal (EHF)?
A: 1.11 fold enrichment (6-mer frequency, TF over GST control)

Q: What about the binding signal (SPI1) of the same sequence?
A: 1.12 fold enrichment (6-mer frequency, TF over GST control)

Q: What about the binding signal (SPIB) of the same sequence?
A: 1.14 fold enrichment (6-mer frequency, TF over GST control)

Q: And the binding signal (ELK3)?
A: 1.08 fold enrichment (6-mer frequency, TF over GST control)

Q: What about the binding signal (FEV) of the same sequence?
A: 1.02 fold enrichment (6-mer frequency, TF over GST control)

Q: What about the binding signal (ETV5) of the same sequence?
A: 1.12 fold enrichment (6-mer frequency, TF over GST control)

Q: What about the binding signal (HSF1) of the same sequence?
A: 1.15 fold enrichment (6-mer frequency, TF over GST control)

Q: And the binding signal (ELF4)?
A: 1.11 fold enrichment (6-mer frequency, TF over GST control)

Q: And the binding signal (ELK4)?
A: 1.4 fold enrichment (6-mer frequency, TF over GST control)

Q: And the binding signal (ETV2)?
A: 1.06 fold enrichment (6-mer frequency, TF over GST control)

Q: What about the binding signal (ELF3) of the same sequence?
A: 1.21 fold enrichment (6-mer frequency, TF over GST control)

Q: What about the binding signal (CRX) of the same sequence?
A: 1.29 fold enrichment (6-mer frequency, TF over GST control)

Q: What about the binding signal (ETV1) of the same sequence?
A: 1.21 fold enrichment (6-mer frequency, TF over GST control)
